Data on 19 molecules can be found in PubChem BioAssay (NCATS).

Values joined by “and” are separate entries in the source; they are usually repeats but may differ in a detail not shown here. Equal entries are not always repeated. Inconclusive results are not listed. A structure can be active in one record and inactive in another. Active and inactive are the calls of the source. Unless noted, calls follow the shape of the dose curve; as a rule, active = well fitted curve in the direction sought with a large enough effect; inconclusive = small, poorly fitted or top-dose-only effect, or another doubt; inactive = no such curve, though single readings can be large; an effect the other way counts as inactive or inconclusive. Residues, ends and D or L forms follow the SMILES beside them. *: point of attachment. Cbz = O=C(OCc1ccccc1)*

A short description of assay [1]: High-throughput drug toxicity screening in the BPDCN cell line Gen2.2 (AID 1224824; call rule not given here;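 also: cells exposed to compounds for 48 h before reading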). Particulars: Gen2.2 BPDCN cells; at 45.8 µM (top of the series) unless noted. In a few lines: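 CellTiter-Glo luminescence after 48 h compound exposure of Gen2.2 cells; percent activity set with DMSO as 100% and bortezomib (9.2 uM final) as 0%. Cells seeded at 500 per well, RPMI + 10% FBS, 37 °C.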

Assay [2] is described as follows: High-throughput drug toxicity screening in the BPDCN cell line Cal-1 (AID 1224825; call rule not given here). To be noted: Cal-1 BPDCN cell viability, qHTS; at 45.8 µM (top of the series) unless noted. In a few lines: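 Exponentially growing Cal-1 cells, 500 per well in phenol red-free RPMI with 10% FBS, were exposed to compounds for 48 h at 37 °C, 5% CO2. Viability was read by CellTiter-Glo luminescence and normalised to DMSO (100%) and 9.2 uM bortezomib (0%).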

Assay [3] in a line: qHTS assay for measurement of the activity of small molecule inhibitors on Zika virus induced Caspase-3 activity in human iPSC derived neural progenitor cells (hNPCs) (AID 1224857). Also: % of control where 0% means no effect; nearly all actives have a fitted effect of over 65% in size. The method, boiled down:
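Human iPSC-derived neural progenitor cells pretreated 1 hr with compounds, then infected with Zika virus (2 FFU/cell) for 6 hours at 37 C. Caspase-3/7 measured by Caspase-Glo luminescence; % inhibition calculated from induction scaled to uninfected (0%) and infected (100%) wells.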
(qHTS replaces the single test concentration by a dilution series.)

The nature of assay [4]: qHTS assay for measurement of the activity of small molecule inhibitors on Zika virus induced Caspase-3 activity in human astrocytoma cells (AID 1224859).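 Also: plate controls were ZIKV-infected untreated cells for no effect and uninfected cells for full effect.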 In a few lines: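 SNB-19 astrocytoma cells, 250/well, pretreated 1 h with compounds, then Zika virus at 2 FFU/cell for 6 h at 37 C; Caspase-Glo 3/7 luminescence after 30 min; percent inhibition normalised to uninfected and infected controls.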

Assay [5] in a line: qHTS Screen of the MIPE 4.0 Collection Against Ewings Sarcoma (RDES) (AID 1259252). Also: nearly all actives have a fitted effect of over 35% in size. Also: potency is read from the fitted curve at half-maximal effect. The method, boiled down:
(§1)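 Here, cells in 5% FBS RPMI were exposed for two days (48 h) to compound dilutions added four hours after plating. ATP-based CellTiter-Glo luminescence measured viability, normalized to vehicle and no-cell blanks.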

Assay [6] is described as follows: qHTS Screen of the MIPE 4.0 Collection Against Ewings Sarcoma (EW8) (AID 1259255). Also: nearly all actives have a fitted effect of over 35% in size. Also: potency is read from the fitted curve at half-maximal effect.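 As to viability: 100% = DMSO-treated cells and 0% = medium-only wells without cells.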 The method, boiled down: as §1
Assay [7] can be described thus: qHTS Screen of the MIPE 4.0 Collection Against Ewings Sarcoma (TC32) (AID 1259256). Also: nearly all actives have a fitted effect of over 45% in size. Also: potency is read from the fitted curve at half-maximal effect. The method, boiled down: as §1
A short description of assay [8]: P-glycoprotein substrates identified in KB-3-1 adenocarcinoma cell line, qHTS therapeutic library screen (AID 1346986). Also: nearly all actives have a fitted effect of over 60% in size.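 Also: potency is read from the fitted curve at half-maximal effect; potency is for cytotoxicity meaning loss of cell viability.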 The method, boiled down:
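Resistance attributable to P-gp was assessed by comparing AC50 in KB-8-5-11 with parental KB-3-1 and by tariquidar reversal. Cells were exposed 72 h and viability read by CellTiter-Glo.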

Assay [9] is described as follows: P-glycoprotein substrates identified in KB-8-5-11 adenocarcinoma cell line, qHTS therapeutic library screen (AID 1346987). Also: nearly all actives have a fitted effect of over 65% in size. Also: potency is read from the fitted curve at half-maximal effect. In a few lines: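 Steps: plate 500 KB-8-5-11 cells/well in DMEM + 10% FCS (colchicine removed); pin compounds in dose-response; incubate 72 h, 37 degree C, 5% CO2; add CellTiter-Glo, 5 min; read luminescence.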
Assay [10] in a line: qHTS Screen of the MIPE 4.0 Collection Against Ewings Sarcoma (TC71) (AID 1259253). Also: nearly all actives have a fitted effect of over 40% in size. Also: potency is read from the fitted curve at half-maximal effect. In a few lines:
as §1

As to `CCCNS(=O)(=O)Nc1ncnc(OCCOc2ncc(Br)cn2)c1-c1ccc(Br)cc1`, in assay [1], the cell viability, % of control (lower = more cytotoxic) came out at 180%. Besides, in assay [2], the viability (% of control) turned out to be 117%. Moreover, the Potency entry in [3], in assay [4], in [5], in [6], in assay [7] and in assay [8] was “inactive” throughout. In addition, the Potency result in assay [9] is “inactive”.
Consider `O=C1NC(O)CCN1[C@@H]1O[C@H](CO)[C@H](O)[C@H]1O` (some centres undefined), for which, in assay [1], the cell viability, % of control (lower = more cytotoxic) amounted to 105%. Moreover, the viability (% of control) in [2] is 115%. Also, the Potency entry in assay [3], in [4], in [5], in assay [6], in assay [7] and in [9] was “inactive” each time.
With `CNC(=O)c1cccc(-c2ccc3c(N4CCOC[C@H]4C)nc(N4CCOC[C@H]4C)nc3n2)c1`, the cell viability, % of control (lower = more cytotoxic) in assay [1] was 20.8%. Also, in assay [2], the viability (% of control) worked out at 20.9%. Further, the Potency result in assay [3] and in assay [4] was “inactive” in each case. For the same molecule, the Potency was 83.3 nM (active) in assay [5], 93.5 nM (active) in [6], 59 nM (active) in [7] and 0.0662 µM (active) in [9].
`O=C(NNC(=O)c1ccc(CNS(=O)(=O)c2ccc(F)c(Cl)c2)cc1)c1ccccc1`: the cell viability, % of control (lower = more cytotoxic) in [1] worked out at 143%. Moreover, the viability (% of control) in assay [2] amounted to 116%. For the same molecule, the Potency result in [3], in [4], in assay [5], in assay [10], in assay [6] and in [7] was “inactive” each time. Moreover, in assay [9], the Potency result is “inactive”.
For `Oc1ccc(-c2ccc(-c3cc(Nc4cccc(CNC5CC5)c4)n[nH]3)cc2)c(O)c1`, the cell viability, % of control (lower = more cytotoxic) in assay [1] stood at 2.13%. For the same molecule, in [2], the viability (% of control) was determined as 3.58%. In addition, the Potency entry in assay [3] and in [4] was “inactive” each time. Besides, the Potency is 1480 nM (active) in assay [5], 1870 nM (active) in [6] and 5900 nM (active) in assay [7].
On to `O=C(Nc1nnc(-c2ccco2)o1)c1cc(-c2ccccc2)nc2ccccc12`, for which the cell viability, % of control (lower = more cytotoxic) in assay [1] is 42.4%. Further, in assay [2], the viability (% of control) amounted to 17.3%. In addition, the Potency entry in assay [3] and in assay [4] was “inactive” in each case. The figures for the Potency in [5] and in assay [6] were 16600 nM (active) and 23500 nM (active), respectively.
`c1ccc2c(Oc3nc(Nc4ccc(N5CCOCC5)cc4)c4ncn(C5CCCCC5)c4n3)cccc2c1`: in assay [1], the cell viability, % of control (lower = more cytotoxic) came out at 187%. Besides, the viability (% of control) in assay [2] turned out to be 100%. The Potency result in assay [3], in assay [4], in assay [5], in assay [10], in [6] and in assay [9] was “inactive” each time.
As for `CC(C)C[C@H](NC(=O)CNC(=O)c1cc(Cl)ccc1Cl)B1OC(=O)CC(CC(=O)O)(C(=O)O)O1` (some centres undefined), in assay [1], the cell viability, % of control (lower = more cytotoxic) stood at 4.85%. Further, in [2], the viability (% of control) worked out at 3.61%. In addition, the Potency result in assay [3] and in [4] was “inactive” each time. Moreover, the Potency in assay [5] was 235 nM (active); in assay [10] it was 235 nM (active); in [6], 118 nM (active); in assay [9] it was 0.935 µM (active).
For the molecule `O=C1NCCc2[nH]c(-c3ccncc3)cc21`, the cell viability, % of control (lower = more cytotoxic) in [1] turned out to be 3.21%. Moreover, the viability (% of control) in [2] was determined as 12.4%. Also, the Potency entry in assay [3] and in assay [4] was “inactive” in each case. The Potency was 3320 nM (active) in assay [5], 3320 nM (active) in assay [6], 5260 nM (active) in [7] and 7.43 µM (active) in assay [9].
For the molecule `CN(CC(=O)N(Cc1ccc(C2CCCCC2)cc1)c1ccc(C(=O)O)c(O)c1)S(=O)(=O)c1c(F)c(F)c(F)c(F)c1F`, the cell viability, % of control (lower = more cytotoxic) in assay [1] came to 52.5%. Further, the viability (% of control) in assay [2] turned out to be 3.33%. In addition, the Potency entry in assay [3], in [4] and in assay [9] was “inactive” throughout. The Potency in [5] was 18700 nM (active); in assay [6], 9350 nM (active); in assay [7], 6620 nM (active).
As to `CCc1c(O)cc(O)c(C(=O)c2ccc(OCCN3CCOCC3)c(OC)c2)c1CC(=O)N(CCOC)CCOC`, the cell viability, % of control (lower = more cytotoxic) in assay [1] was 4.9%. For the same molecule, in assay [2], the viability (% of control) is 16.5%. Also, the Potency result in assay [3], in [4] and in [9] was “inactive” throughout. In addition, the Potency in [5] is 662 nM (active); in assay [10], 2350 nM (active); in assay [6], 1050 nM (active); in assay [7], 526 nM (active).
As for `Nc1nc2c(c(=O)[nH]1)N(C=O)[C@H](CNc1ccc(C(=O)N[C@@H](CCC(=O)O)C(=O)O)cc1)CN2`, in assay [1], the cell viability, % of control (lower = more cytotoxic) came out at 118%. Further, in assay [2], the viability (% of control) came to 92.1%. Further, the Potency result in assay [3], in [4], in assay [5], in assay [10], in [6] and in assay [9] was “inactive” throughout.
On to `CC(C(C)N1CC(=O)NC(=O)C1)N1CC(=O)NC(=O)C1` (centres undefined), for which, in [1], the cell viability, % of control (lower = more cytotoxic) turned out to be 158%. Besides, in [2], the viability (% of control) was 27.4%. The Potency result in [3], in [4], in [7] and in assay [9] was “inactive” throughout. Further, the Potency in [5] and in [6] was 743 nM (active) in each case.
For `FC(F)c1nc2ccccc2n1-c1nc(N2CCOCC2)nc(N2CCOCC2)n1`, in assay [1], the cell viability, % of control (lower = more cytotoxic) was 9.88%. Besides, in assay [2], the viability (% of control) came out at 37.8%. Also, the Potency result in [3] and in [4] was “inactive” in each case. Besides, the Potency was 235 nM (active) in assay [5], 590 nM (active) in [10], 3720 nM (active) in assay [6] and 1.16 µM (active) in assay [9].
As to `CC(C=CC(=O)NO)=C[C@@H](C)C(=O)c1ccc(N(C)C)cc1`, in [1], the cell viability, % of control (lower = more cytotoxic) stood at 2.63%. The viability (% of control) in [2] came out at 2.32%. In addition, the Potency result in [3] and in assay [4] was “inactive” throughout. Also, the Potency in assay [5] was 526 nM (active); in [10], 743 nM (active); in assay [6], 187 nM (active); in assay [9] it was 1.05 µM (active).
For the molecule `CCOC(=O)C1=C(C)NC(=S)NC1c1cccc(O)c1` (centres undefined), in assay [1], the cell viability, % of control (lower = more cytotoxic) was determined as 48.9%. The viability (% of control) in assay [2] stood at 19.3%. Besides, the Potency entry in assay [3] and in assay [4] was “inactive” throughout. The Potency in assay [5] is 264 nM (active); in [10], 105 nM (active); in assay [6] it was 93.5 nM (active); in assay [9], 4.18 µM (active).
Regarding `Nc1ccc(C(=O)Nc2cccc(-c3nc(N4CCOCC4)c4oc5ncccc5c4n3)c2)cn1`, the cell viability, % of control (lower = more cytotoxic) in assay [1] came to 15.1%. For the same molecule, the viability (% of control) in assay [2] came to 4.11%. Moreover, the Potency result in assay [3] and in assay [4] was “inactive” throughout. For the same molecule, the Potency in assay [5] is 18700 nM (active); in assay [10], 16600 nM (active); in assay [6] it was 18700 nM (active); in [8], “inactive and 13 µM (active)”; in [9], “inactive and 9.2 µM (active)”.
Take `Cn1cnc(=N)c2[nH]cnc21`: the cell viability, % of control (lower = more cytotoxic) in [1] stood at 128%. The viability (% of control) in [2] came to 8.73%. The Potency result in [3] and in assay [4] was “inactive” in each case. The Potency in [5] was 296 nM (active); in [10] it was 235 nM (active); in assay [6] it was 209 nM (active); in assay [7], 132 nM (active); in assay [9] it was 10.5 µM (active).
Consider `CC(C)C[C@@H](C=O)NC(=O)[C@H](CC(C)C)NC(=O)[C@H](CC(C)C)NC(=O)OCc1ccccc1` (Cbz-Leu-Leu-Leu-aldehyde), for which the cell viability, % of control (lower = more cytotoxic) in assay [1] was determined as 5.4%. Also, the viability (% of control) in assay [2] amounted to 4.19%. Besides, the Potency result in assay [3] and in assay [4] was “inactive” in each case. The Potency in [5] was 469 nM (active); in [6], 332 nM (active); in assay [7], 372 nM (active); in assay [9], 5.26 µM (active).
